Assay results published in PubChem BioAssay AID1159580 (chemical genetic matrix, 2015).
“And” between values parts separate entries of the source, which are not always exact repeats. Equal entries are not always repeated. About 2,000 (36%) of roughly 5,500 compounds were called active. About 18% were inconclusive and are not listed. Cut-off read from the data, not from the text of the source: active = normalized growth mostly below about 0.91 (no sharp cut-off); inconclusive = no clear call, values can overlap the other calls; inactive = mostly above about 0.92. The list shows a part of the results.

Assay: chemical genetic growth profiling, strain panel (AID 1159580);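 note: tested at 20 µM; growth read once vehicle control cultures reached saturation at 30 °C; 1 = growth at the plate median or of vehicle wells; lower values mean less growth of the strain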
Details: growth OD

Measured: normalized growth

COc1cc(Cc2cnc(N)nc2N)cc(OC)c1OC
inactive: S. cerevisiae deletion strains, locus YJR075W, strain HOC1, hits give low values 1.01 | S. cerevisiae deletion strains, locus YKL009W, strain mrt4, hits give low values 1.04 | S. cerevisiae deletion strains, locus YKL068W, hits give low values 0.986 | S. cerevisiae deletion strains, locus YKL085W, strain MDH1 (second series), hits give low values 1.03 | S. cerevisiae deletion strains, locus YKL085W, strain MDH1, hits give low values 1.03 | S. cerevisiae deletion strains, locus YKL160W, strain elf1, hits give low values 1.01 | S. cerevisiae deletion strains, locus YKL190W, strain CNB1, hits give low values 1.01 | S. cerevisiae deletion strains, locus YKR001C, strain vps1, hits give low values 0.989 | S. cerevisiae deletion strains, locus YKR026C, strain gcn3, hits give low values 1 | S. cerevisiae deletion strains, locus YKR091W, strain srl3, hits give low values 1.01 | S. cerevisiae deletion strains, locus YLL001W, strain dnm1, hits give low values 0.993 | S. cerevisiae deletion strains, locus YLL026W, hits give low values 1.01 | S. cerevisiae deletion strains, locus YLL041C, strain sdh2, hits give low values 1.01 | S. cerevisiae deletion strains, locus YLR027C, strain aat2, hits give low values 1.01 | S. cerevisiae deletion strains, locus YLR039C, strain RIC1, hits give low values 1.03 | S. cerevisiae deletion strains, locus YLR058C, strain SHM2, hits give low values 1 | S. cerevisiae deletion strains, locus YLR102C, strain apc9, hits give low values 0.994 | S. cerevisiae deletion strains, locus YLR113W, strain HOG1, hits give low values 0.994 | S. cerevisiae deletion strains, locus YLR221C, strain rsa3, hits give low values 0.998 | S. cerevisiae deletion strains, locus YLR258W, strain gsy2, hits give low values 1.02 | S. cerevisiae deletion strains, locus YLR262C, strain YPT6 (second series), hits give low values 1.01 | S. cerevisiae deletion strains, locus YLR262C, strain YPT6, hits give low values 1.03 | S. cerevisiae deletion strains, locus YLR268W, strain sec22, hits give low values 0.978 | S. cerevisiae deletion strains, locus YLR320W, strain mms22, hits give low values 1.02 | S. cerevisiae deletion strains, locus YLR330W, strain CHS5, hits give low values 1 | S. cerevisiae deletion strains, locus YLR342W, strain FKS1 (second series), hits give low values 0.992 | S. cerevisiae deletion strains, locus YLR342W, strain FKS1, hits give low values 1 | S. cerevisiae deletion strains, locus YLR357W, strain rsc2, hits give low values 0.998 | S. cerevisiae deletion strains, locus YLR370C, strain arc18, hits give low values 1.01 | S. cerevisiae deletion strains, locus YLR371W, strain rom2, hits give low values 0.991 | S. cerevisiae deletion strains, locus YLR384C, strain iki3, hits give low values 1.02 | S. cerevisiae deletion strains, locus YLR418C, strain cdc73, hits give low values 0.961 | S. cerevisiae deletion strains, locus YML016C, strain PPZ1, hits give low values 0.994 | S. cerevisiae deletion strains, locus YML032C, strain rad52, hits give low values 0.981 | S. cerevisiae deletion strains, locus YML120C, strain ndi1, hits give low values 1.02 | S. cerevisiae deletion strains, locus YML124C, strain tub3, hits give low values 0.991 | S. cerevisiae deletion strains, locus YMR058W, strain fet3, hits give low values 1 | S. cerevisiae deletion strains, locus YMR078C, strain ctf18, hits give low values 0.987 | S. cerevisiae deletion strains, locus YMR125W, strain sto1, hits give low values 1.04 | S. cerevisiae deletion strains, locus YMR129W, hits give low values 1.01 | S. cerevisiae deletion strains, locus YMR205C, strain PFK2, hits give low values 1.03 | S. cerevisiae deletion strains, locus YMR223W, strain ubp8, hits give low values 1.01 | S. cerevisiae deletion strains, locus YMR231W, strain pep5, hits give low values 1.02 | S. cerevisiae deletion strains, locus YMR263W, strain SAP30, hits give low values 1 | S. cerevisiae deletion strains, locus YMR307W, strain GAS1, hits give low values 1.03 and 1 | S. cerevisiae deletion strains, locus YNL067W, strain RPL9B, hits give low values 1 | S. cerevisiae deletion strains, locus YNL071W, strain lat1, hits give low values 1.01 | S. cerevisiae deletion strains, locus YNL128W, strain TEP1, hits give low values 0.998 | S. cerevisiae deletion strains, locus YNL153C, strain GIM3, hits give low values 0.991 | S. cerevisiae deletion strains, locus YNL175C, strain NOP13, hits give low values 0.937 | S. cerevisiae deletion strains, locus YNL183C, strain NPR1, hits give low values 0.934 | S. cerevisiae deletion strains, locus YNL197C, strain WHI3, hits give low values 0.956 | S. cerevisiae deletion strains, locus YNL209W, strain ssb2, hits give low values 1.01 | S. cerevisiae deletion strains, locus YNL224C, strain SQS1, hits give low values 0.981 | S. cerevisiae deletion strains, locus YNL233W, strain BNI4, hits give low values 1.01 | S. cerevisiae deletion strains, locus YNL248C, strain rpa49, hits give low values 1.02 | S. cerevisiae deletion strains, locus YNL250W, strain rad50, hits give low values 0.988 | S. cerevisiae deletion strains, locus YNL271C, strain bni1, hits give low values 0.985 | S. cerevisiae deletion strains, locus YNL298W, strain CLA4, hits give low values 0.985 | S. cerevisiae deletion strains, locus YNL307C, strain MCK1, hits give low values 0.994 | S. cerevisiae deletion strains, locus YNL322C, strain KRE1 (second series), hits give low values 1.03 | S. cerevisiae deletion strains, locus YNL322C, strain KRE1, hits give low values 1 and 0.976 | S. cerevisiae deletion strains, locus YNR049C, strain mso1, hits give low values 1.01 | S. cerevisiae deletion strains, locus YNR052C, strain pop2, hits give low values 0.986 | S. cerevisiae deletion strains, locus YOL006C, strain TOP1, hits give low values 0.954 | S. cerevisiae deletion strains, locus YOL012C, strain htz1 0.78 | S. cerevisiae deletion strains, locus YOL147C, strain pex11, hits give low values 0.996 | S. cerevisiae deletion strains, locus YOR001W, strain rrp6, hits give low values 1.01 | S. cerevisiae deletion strains, locus YOR061W, strain CKA2, hits give low values 1 | S. cerevisiae deletion strains, locus YOR069W, strain VPS5, hits give low values 0.993 | S. cerevisiae deletion strains, locus YOR070C, strain gyp1, hits give low values 1.01 | S. cerevisiae deletion strains, locus YOR080W, strain dia2, hits give low values 1.03 | S. cerevisiae deletion strains, locus YOR083W, strain WHI5 (second series), hits give low values 0.975 | S. cerevisiae deletion strains, locus YOR083W, strain WHI5, hits give low values 0.999 | S. cerevisiae deletion strains, locus YOR106W, strain vam3, hits give low values 1.01 | S. cerevisiae deletion strains, locus YOR136W, strain idh2, hits give low values 0.992 | S. cerevisiae deletion strains, locus YOR144C, strain elg1, hits give low values 0.989 | S. cerevisiae deletion strains, locus YOR184W, strain ser1, hits give low values 0.991 | S. cerevisiae deletion strains, locus YOR231W, strain MKK1, hits give low values 0.993 | S. cerevisiae deletion strains, locus YOR265W, strain rbl2, hits give low values 1.01 | S. cerevisiae deletion strains, locus YOR270C, strain vph1, hits give low values 1 | S. cerevisiae deletion strains, locus YOR290C, strain snf2, hits give low values 1.03 | S. cerevisiae deletion strains, locus YOR316C, strain cot1, hits give low values 0.994 | S. cerevisiae deletion strains, locus YPL051W, strain arl3, hits give low values 1 | S. cerevisiae deletion strains, locus YPL055C, strain LGE1, hits give low values 1.05 and 1.01 | S. cerevisiae deletion strains, locus YPL078C, strain atp4, hits give low values 1.01 | S. cerevisiae deletion strains, locus YPL106C, strain sse1, hits give low values 1.04 | S. cerevisiae deletion strains, locus YPL240C, strain hsp82, hits give low values 1.01 | S. cerevisiae deletion strains, locus YPL241C, strain CIN2, hits give low values 1 | S. cerevisiae deletion strains, locus YPL256C, strain CLN2, hits give low values 0.982 | S. cerevisiae deletion strains, locus YPR119W, strain clb2, hits give low values 0.986 | S. cerevisiae deletion strains, locus YPR141C, strain kar3, hits give low values 0.987 | S. cerevisiae deletion strains, locus YPR163C, strain tif3, hits give low values 0.988 | S. cerevisiae deletion strains, locus YPR167C, strain met16, hits give low values 0.985 | S. cerevisiae deletion strains, strain wtn01, hits give low values 0.977 | S. cerevisiae strains, strain wild type, hits give low values 1.01
